Measurements: PubChem BioAssay (NCI)
About 83,000 compounds went through this panel and 20% of them were active in at least one assay; those are over-represented in the sample as a whole.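 Note: values are percent growth. 100 is the growth of untreated cells, values between 100 and 0 indicate rising inhibition; between -100 and 0 indicates cell death.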 Active and inactive are the calls of the source. Rule for the calls: active = growth percent below 10; inactive = the rest.

How the values were obtained:
Assay in all cases: NCI-60 one-dose screen, 48 h (100 = growth as untreated, 0 = no growth, -100 = all killed)
Details in all cases: 10 µM unless noted
NCI-H23 lung = tested on: NCI-H23 lung
NCI-H226 lung = tested on: NCI-H226 lung
NCI-H322M lung = tested on: NCI-H322M lung
HOP-62 NSCLC = tested on: HOP-62 NSCLC
NCI-H460 lung = tested on: NCI-H460 lung
HOP-92 NSCLC = tested on: HOP-92 NSCLC
NCI-H522 lung = tested on: NCI-H522 lung
A549/ATCC NSCLC = tested on: A549/ATCC NSCLC
786-0 renal = tested on: 786-0 renal
COLO 205 colon = tested on: COLO 205 colon
DU-145 prostate = tested on: DU-145 prostate
K-562 leukemia = tested on: K-562 leukemia
MALME-3M melanoma = tested on: MALME-3M melanoma
MDA-MB-231 breast = tested on: MDA-MB-231 breast
RXF 393 renal = tested on: RXF 393 renal
SF-268 CNS = tested on: SF-268 CNS
SF-295 CNS = tested on: SF-295 CNS
SF-539 CNS = tested on: SF-539 CNS
UACC-257 melanoma = tested on: UACC-257 melanoma
M14 melanoma = tested on: M14 melanoma

Measured: growth

CCNCc1ccc(O)c2ncccc12
active: HOP-92 NSCLC -8.24% | NCI-H522 lung 8.59% | UACC-257 melanoma 9.76%
inactive: NCI-H23 lung 24.1% | NCI-H226 lung 62.4% | NCI-H322M lung 38% | HOP-62 NSCLC 27.8% | NCI-H460 lung 20% | A549/ATCC NSCLC 17.6% | 786-0 renal 39.6% | COLO 205 colon 80.7% | DU-145 prostate 37% | K-562 leukemia 13.9% | MALME-3M melanoma 60.6% | MDA-MB-231 breast 46.9% | RXF 393 renal 60.3% | SF-268 CNS 35.2% | SF-295 CNS 39.9% | SF-539 CNS 25.1% | M14 melanoma 33.8%

CN(C)c1ccc(-c2cc(-c3ccc(Nc4nc(Nc5ccc(Cl)cc5)nc(Nc5ccc(Cl)cc5)n4)cc3)nc(N)c2C#N)cc1
inactive: NCI-H23 lung 87.8% | NCI-H226 lung 107% | NCI-H322M lung 115% | HOP-62 NSCLC 73% | NCI-H460 lung 86.3% | HOP-92 NSCLC 46.3% | NCI-H522 lung 87.6% | A549/ATCC NSCLC 72.3% | 786-0 renal 72.4% | COLO 205 colon 69.8% | DU-145 prostate 95.8% | K-562 leukemia 68.4% | MALME-3M melanoma 81.8% | MDA-MB-231 breast 77.4% | RXF 393 renal 37.1% | SF-268 CNS 94.9% | SF-295 CNS 64% | SF-539 CNS 77.9% | UACC-257 melanoma 99.1% | M14 melanoma 71.4%

CN1CCN(C(=O)c2cc(-c3ccc4ncnc(N5CCc6cc(F)c(Cl)cc65)c4c3)cnc2N)CC1
inactive: NCI-H226 lung 14.5% | HOP-62 NSCLC 12% | K-562 leukemia 11.1% | MDA-MB-231 breast 10.5%
active: NCI-H23 lung 8.25% | NCI-H322M lung -8.41% | NCI-H460 lung 8.83% | HOP-92 NSCLC -27.2% | NCI-H522 lung 2.49% | A549/ATCC NSCLC 3.84% | 786-0 renal 2.28% | COLO 205 colon 3.92% | DU-145 prostate 8.87% | MALME-3M melanoma -38.6% | RXF 393 renal -48.9% | SF-268 CNS 0.525% | SF-295 CNS 0.0297% | SF-539 CNS -24.3% | UACC-257 melanoma 6% | M14 melanoma 1.59%

CCOC(=O)C1CCN(c2ccc(N3C[C@@H](CNCc4ccc(C(=N)N)cc4)OC3=O)cc2)CC1
inactive: NCI-H23 lung 97.9% | NCI-H226 lung 97.2% | NCI-H322M lung 103% | HOP-62 NSCLC 97.5% | NCI-H460 lung 103% | HOP-92 NSCLC 90.8% | NCI-H522 lung 92.6% | A549/ATCC NSCLC 104% | 786-0 renal 100% | COLO 205 colon 103% | DU-145 prostate 98.6% | K-562 leukemia 99.3% | MALME-3M melanoma 83.1% | MDA-MB-231 breast 99.8% | RXF 393 renal 99.7% | SF-268 CNS 100% | SF-295 CNS 101% | SF-539 CNS 94.4% | UACC-257 melanoma 102% | M14 melanoma 94.7%

Cc1ccc(C(=O)c2ccc(CC(=O)N/N=C/c3ccc(O)cc3O)n2C)cc1
inactive: NCI-H23 lung 42.4% | NCI-H226 lung 65.7% | NCI-H322M lung 38% | HOP-62 NSCLC 40.6% | NCI-H460 lung 21.1% | HOP-92 NSCLC 83.1% | NCI-H522 lung 55.5% | A549/ATCC NSCLC 46.6% | 786-0 renal 43.4% | COLO 205 colon 41.8% | DU-145 prostate 51.3% | K-562 leukemia 45% | MALME-3M melanoma 48.6% | MDA-MB-231 breast 51.4% | RXF 393 renal 49.7% | SF-268 CNS 37.3% | SF-295 CNS 47.2% | SF-539 CNS 44.4% | UACC-257 melanoma 68.3% | M14 melanoma 28.8%

COc1cc(-c2cc(-c3ccc(Nc4ncnc5cc(Cl)ccc45)cc3)nc(N3CCN(C)CC3)n2)cc(OC)c1OC
inactive: NCI-H23 lung 108% | NCI-H226 lung 50.5% | NCI-H322M lung 104% | HOP-62 NSCLC 94.4% | NCI-H460 lung 100% | HOP-92 NSCLC 77.7% | NCI-H522 lung 85.8% | A549/ATCC NSCLC 89.2% | 786-0 renal 45.2% | COLO 205 colon 90.6% | DU-145 prostate 98.9% | K-562 leukemia 56% | MALME-3M melanoma 71% | MDA-MB-231 breast 51.7% | SF-268 CNS 76.9% | SF-295 CNS 111% | SF-539 CNS 32.9% | UACC-257 melanoma 117% | M14 melanoma 80.8%
active: RXF 393 renal -1.57%

COc1ccc(C2=Nc3c/c(=C\c4c(O)[nH]c5cc(Cl)ccc45)ccc3=N2)cc1
inactive: NCI-H23 lung 68.1% | NCI-H226 lung 84.1% | NCI-H322M lung 91.2% | HOP-62 NSCLC 77.3% | NCI-H460 lung 93.6% | HOP-92 NSCLC 77.9% | NCI-H522 lung 46% | A549/ATCC NSCLC 74.9% | 786-0 renal 90.8% | DU-145 prostate 76.8% | K-562 leukemia 48.8% | MALME-3M melanoma 72.6% | MDA-MB-231 breast 69.2% | RXF 393 renal 38.1% | SF-268 CNS 89.7% | SF-295 CNS 57.9% | SF-539 CNS 64.8% | UACC-257 melanoma 74.5% | M14 melanoma 50.5%
active: COLO 205 colon 3.61%

C[Se]C(=O)CC1=C2C=C(F)C=CC2/C(=C\c2ccc(S(C)=O)cc2)C1C (stereo not given)
inactive: NCI-H23 lung 13.5% | NCI-H322M lung 14.1% | NCI-H522 lung 12.9% | K-562 leukemia 28.6% | SF-295 CNS 11.3%
active: NCI-H226 lung 1.21% | HOP-62 NSCLC -24.3% | NCI-H460 lung -1% | HOP-92 NSCLC -41.4% | A549/ATCC NSCLC -60.1% | 786-0 renal 3.8% | COLO 205 colon -17.4% | DU-145 prostate -50.5% | MALME-3M melanoma -68.7% | MDA-MB-231 breast -46% | RXF 393 renal 6.68% | SF-268 CNS -28.2% | SF-539 CNS -30.3% | UACC-257 melanoma -21.5% | M14 melanoma 7.44%

O=C(N=Nc1c(O)[nH]c2ccccc12)Nc1ccc(Cl)cc1
inactive: NCI-H23 lung 93% | NCI-H226 lung 95.5% | NCI-H322M lung 75.3% | HOP-62 NSCLC 98.6% | NCI-H460 lung 91.3% | HOP-92 NSCLC 80% | NCI-H522 lung 89.8% | A549/ATCC NSCLC 92.5% | 786-0 renal 97.8% | COLO 205 colon 99.5% | DU-145 prostate 108% | K-562 leukemia 81.5% | MALME-3M melanoma 96.3% | MDA-MB-231 breast 102% | RXF 393 renal 96.3% | SF-268 CNS 101% | SF-295 CNS 101% | SF-539 CNS 83.8% | UACC-257 melanoma 95.8% | M14 melanoma 95.3%

C=C1C(=O)O[C@H]2[C@H]1CC/C(COC(=O)NCc1ccc(Cn3c(=O)sn(-c4ccc(OC)cc4)c3=O)cc1)=C\CC[C@@]1(C)O[C@@H]21
active: HOP-92 NSCLC -1.01% | NCI-H522 lung -65.4% | COLO 205 colon -51.2% | K-562 leukemia -3.73% | MALME-3M melanoma -3.77%
inactive: NCI-H23 lung 88.2% | NCI-H226 lung 94.8% | NCI-H322M lung 97.7% | HOP-62 NSCLC 98.9% | NCI-H460 lung 95.2% | A549/ATCC NSCLC 97.7% | 786-0 renal 50.9% | DU-145 prostate 27% | MDA-MB-231 breast 47.7% | RXF 393 renal 42.3% | SF-268 CNS 86.5% | SF-295 CNS 97.7% | SF-539 CNS 82.1% | UACC-257 melanoma 65.3% | M14 melanoma 25.7%

NC(CSC(c1ccccc1)(c1ccccc1)c1ccc2c(c1)OCO2)C(=O)O (stereo not given)
inactive: NCI-H23 lung 14.6% | NCI-H226 lung 75% | NCI-H322M lung 26.6% | HOP-62 NSCLC 55.3% | HOP-92 NSCLC 10.9% | A549/ATCC NSCLC 18.5% | 786-0 renal 51.1% | MALME-3M melanoma 47.6% | MDA-MB-231 breast 19.8% | SF-268 CNS 38.8% | SF-539 CNS 13.4% | UACC-257 melanoma 32.6%
active: NCI-H460 lung 7.27% | NCI-H522 lung -20.9% | COLO 205 colon -32% | DU-145 prostate -26.3% | K-562 leukemia 8.25% | RXF 393 renal -5.81% | SF-295 CNS -27.6% | M14 melanoma -19.4%

O=C1CC2C=CCN2C=C1NC(=O)C1CCCCC1 (stereo not given)
inactive: NCI-H23 lung 97.4% | NCI-H226 lung 104% | NCI-H322M lung 100% | HOP-62 NSCLC 102% | NCI-H460 lung 112% | HOP-92 NSCLC 115% | NCI-H522 lung 89.7% | A549/ATCC NSCLC 97.5% | 786-0 renal 99.5% | COLO 205 colon 105% | DU-145 prostate 98.9% | K-562 leukemia 99.9% | MALME-3M melanoma 78% | MDA-MB-231 breast 108% | RXF 393 renal 104% | SF-268 CNS 95.5% | SF-295 CNS 98.5% | SF-539 CNS 98.4% | UACC-257 melanoma 97.8% | M14 melanoma 114%

O=C1/C(=C/c2ccc(C(F)(F)F)cc2)COc2ccc(O)cc21
active: NCI-H522 lung -13.6% | K-562 leukemia 5.54%
inactive: NCI-H23 lung 98% | NCI-H226 lung 107% | NCI-H322M lung 95.2% | HOP-62 NSCLC 96.2% | NCI-H460 lung 98.4% | HOP-92 NSCLC 82.4% | A549/ATCC NSCLC 87.1% | 786-0 renal 80% | COLO 205 colon 90.7% | DU-145 prostate 99.1% | MALME-3M melanoma 88.7% | MDA-MB-231 breast 79.4% | RXF 393 renal 102% | SF-268 CNS 85.3% | SF-295 CNS 99.1% | SF-539 CNS 86.7% | UACC-257 melanoma 98.1% | M14 melanoma 85.6%

CN(C)c1ccc(/C=C2/C=C(c3ccccc3)OC2=O)cc1
inactive: NCI-H23 lung 95.4% | NCI-H226 lung 105% | NCI-H322M lung 96.9% | HOP-62 NSCLC 96.3% | NCI-H460 lung 103% | HOP-92 NSCLC 98.2% | NCI-H522 lung 55.7% | A549/ATCC NSCLC 96.4% | 786-0 renal 100% | COLO 205 colon 99.3% | DU-145 prostate 101% | K-562 leukemia 46.9% | MALME-3M melanoma 96.2% | MDA-MB-231 breast 109% | RXF 393 renal 89.5% | SF-268 CNS 101% | SF-295 CNS 79.4% | SF-539 CNS 102% | UACC-257 melanoma 89.2% | M14 melanoma 86.1%
